Screens (PubChem BioAssay)
hgDAF-12 ag = hgDAF-12 agonism, primary luciferase screen; activation, % at 6.8 µM; 1.8% of 370,000 active; HEK293 GAL4-hgDAF12 UAS-luciferase reporter, agonist luminescence; normalized to butyrate control;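 active means activation above a cutoff set at the mean of all screened compounds plus 3 SD, cut at about 10% in these data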
ssDAF-12 act = activators of S. stercoralis DAF-12 nuclear receptor | HEK293 ssDAF-12/GRIP1 lit1-tk-luc reporter, luminescence; % of 3 µM dafachronic acid response | activation, % at 6.8 µM | 1% of 370,000 active | AID 652126;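 active means activation above the mean over all tested compounds plus 3 SD, cut at about 0.9% in these data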
DAX1 inh-1 = inhibits human nuclear receptor DAX1; P51843; HEK293 Gal4-DAX1 luciferase reporter, luminescence; inhibition, % at 6.75 µM; 0.99% of 340,000 active; AID 504766;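 active means inhibition above the mean over all tested compounds plus 3 SD, cut at about 4.2% in these data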;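 further: inhibition shows as a rise in luminescence from relieved DAX1 repression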
hcDAF-12 act = activators of H. contortus DAF-12 nuclear receptor | HEK293 hcDAF-12 lit1-tk-luc reporter, luminescence; 0% DMSO, 100% Δ7-dafachronic acid | activation, % at 6.8 µM | 1.4% of 370,000 active | AID 652067;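 active means activation above the mean of all tested compounds plus 3 SD, cut at about 5.5% in these data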
AHR activator = activators of human aryl hydrocarbon receptor; AID 2796; activation, % at 5 µM; AHR-responsive luciferase reporter cells, luminescence; 2.5% of 320,000 active; in the data active means activation above about 47%
Target sequence (P35869 whole entry, looked up): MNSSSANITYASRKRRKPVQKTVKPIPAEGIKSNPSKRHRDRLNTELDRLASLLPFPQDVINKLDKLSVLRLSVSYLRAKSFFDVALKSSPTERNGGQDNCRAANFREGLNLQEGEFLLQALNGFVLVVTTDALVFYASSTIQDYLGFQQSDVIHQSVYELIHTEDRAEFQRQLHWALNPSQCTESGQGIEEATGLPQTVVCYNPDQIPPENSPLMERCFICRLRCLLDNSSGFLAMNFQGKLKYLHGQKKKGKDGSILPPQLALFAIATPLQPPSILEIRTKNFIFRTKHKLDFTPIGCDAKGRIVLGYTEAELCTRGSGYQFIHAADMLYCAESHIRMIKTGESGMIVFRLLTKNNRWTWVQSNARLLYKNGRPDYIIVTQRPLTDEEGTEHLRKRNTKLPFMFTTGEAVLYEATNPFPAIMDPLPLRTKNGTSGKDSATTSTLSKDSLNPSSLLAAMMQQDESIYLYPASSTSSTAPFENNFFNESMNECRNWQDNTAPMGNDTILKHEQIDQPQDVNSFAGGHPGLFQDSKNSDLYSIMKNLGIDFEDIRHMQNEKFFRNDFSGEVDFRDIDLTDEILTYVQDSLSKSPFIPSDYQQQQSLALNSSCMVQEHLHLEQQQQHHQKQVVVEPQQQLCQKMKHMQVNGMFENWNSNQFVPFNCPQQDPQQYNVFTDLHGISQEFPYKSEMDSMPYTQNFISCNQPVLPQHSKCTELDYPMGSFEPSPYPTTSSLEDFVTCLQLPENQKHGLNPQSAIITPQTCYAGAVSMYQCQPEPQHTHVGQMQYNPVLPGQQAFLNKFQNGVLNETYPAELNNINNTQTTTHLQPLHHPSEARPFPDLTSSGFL
DAX1 inh-2 = inhibitors of DAX1 repression of SF-1 activated StAR promoter; AID 652010; 1.1% of 370,000 active; inhibition, % at 6.8 µM; HEK293T StAR-luciferase reporter, SF-1/DAX-1 repression relief;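 active means inhibition above the mean over all tested compounds plus 3 SD, cut at about 3.6% in these data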;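 further: higher inhibition means more luminescence from relief of DAX-1 repression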
Of the large screens only hits and unclear results are named; the others gave an inactive call. In the library only some 5.7% were active in any assay of this set; here they are far more common.

CCOc1ncccc1C(=O)Nc1ccc(F)c(Cl)c1	AHR activator 61.2
COc1ccc(NC(=O)CSc2nc(N)c(C(=O)Nc3ccc(N(C)C)cc3)s2)cc1	AHR activator 50 (no result: hgDAF-12 ag, ssDAF-12 act, hcDAF-12 act, DAX1 inh-2)
CC1(C)CC(=O)C/C(=N/Nc2nc3ccccc3s2)C1	none
COc1ccc(N/C=C(\C#N)c2nc3ccccc3n2C)c(OC)c1	AHR activator 109
COc1cccc(NC(=O)COC(=O)CNC(=O)C2CCCCC2)c1	none
COC(=O)c1cc2c(c3c4cc(F)ccc4n(S(=O)(=O)c4cccc(C)c4)c13)C(=O)N(Cc1ccco1)C2	none (no result: DAX1 inh-1, AHR activator)
COc1ccccc1Nc1nc(-c2c(C)[nH]c3ccccc23)cs1	ssDAF-12 act 1.3
O=C(Cc1ccc(Br)cc1)N/N=C/c1ccc(-c2cccc(C(=O)O)c2)o1	none
O=[N+]([O-])c1ccc(Oc2cccc(F)c2)c2ccncc12	AHR activator 55.0
CSc1ccccc1NC(=O)COc1ccccc1C	ssDAF-12 act 1.5
O=C(c1cc(-c2cccc(Cl)c2)on1)N1CCOCC1	hgDAF-12 ag 11.0
CNC(=S)N/N=C/c1ccc(N(C)C)cc1	hgDAF-12 ag 11.4
COc1ccc(COn2c(=O)c(C)[n+]([O-])c3ccccc32)cc1OC	none
O=C(CSc1nnnn1-c1ccc(F)cc1)Nc1nc2ccccc2s1	none
CCN(CC)S(=O)(=O)c1cc(NC(=O)c2ccc(-n3cncn3)c([N+](=O)[O-])c2)ccc1C	none
O=C(Nc1nccs1)c1ccc(Cl)s1	none
CC1CN2C(c3ccc([N+](=O)[O-])cc3)=CSC2=N1 (centres undefined)	none
CC(=O)c1ccc(N2CCN(C(=O)CCC(=O)Nc3ccc4nc(N5CCN(C)CC5)cc(C)c4c3)CC2)cc1	none
NS(=O)(=O)c1ccc(NC(=O)COc2ncnc3sccc23)cc1	none
O=C(NCCc1ccc2c(c1)OCCO2)c1ccc(F)cc1	none
N#Cc1nc(COc2ccccc2F)oc1NCCCn1ccnc1	AHR activator 71
O=C(NCC(O)CN1CCOCC1)c1ccc([N+](=O)[O-])cc1 (centres undefined)	DAX1 inh-1 6.2
CC(C)(C)CC(=O)Nc1nnc(-c2cccs2)s1	AHR activator 49.9
O=C1CSC(c2cccnc2)N1Cc1ccc(Cl)cc1 (centres undefined)	none
O=C(Nc1ccccc1F)c1ccc2ncsc2c1	hgDAF-12 ag 13
CC1(C)CC(=O)c2cnc(N3CCc4ccccc43)nc2C1	hcDAF-12 act 6.4
O=C(c1nc2ncccn2n1)N1CCN(c2ccc(F)cc2)CC1	none
Cc1ccc2c(c1)N(CC(=O)NCCCN1C(C)CCCC1C)C(=O)c1cccnc1O2 (centres undefined)	DAX1 inh-1 4.8
Cc1nn(-c2cccc(Cl)c2)c(Cl)c1/C=N/NC(=O)c1cccnc1	AHR activator 78
Nc1c(C(=O)OCC(=O)NCc2ccccc2)[nH]c(=O)[nH]c1=O	DAX1 inh-1 7.9
Cc1ccc(S(=O)(=O)N2CCN(C(=O)CSCc3ccc(C(C)C)cc3)CC2)cc1	none
Cc1cc(C)cc(NC(=O)Nc2ccc3c(c2)N(C)C(=O)CS3)c1	AHR activator 70.7
O=S(=O)(c1ccc(SCc2ccc(Cl)cc2)nc1)N1CCCC1	none
O=c1cc(CN2CCN(Cc3ccc(F)cc3)C(CCO)C2)[nH]c2ccccc12 (centres undefined)	none
CCOC(=O)C1(Cc2cccc(OC)c2)CCCN(C(=O)CSC)C1 (centres undefined)	none
COc1ccc(C)cc1NCc1cc(=O)oc2cc(-c3ccccc3)c(O)cc12	AHR activator 49
Cc1ccc2c(nc3s/c(=C/c4cccs4)c(=O)n32)c1C	hcDAF-12 act 6.2 (no result: AHR activator)
CC(C)c1ccc(NC(=O)Cc2cn(C)c3ccccc23)cc1	none
CC(=O)C1=C(O)C(=O)N(c2ccc(Br)cc2)C1c1ccccc1[N+](=O)[O-] (centres undefined)	none
CC(C)(C)c1ccc(NC(=O)C2=CC=CN3CCS(=O)(=O)N=C23)cc1	DAX1 inh-2 3.9
NC(=O)c1cccnc1Nc1cccc(F)c1	none
O=C(CN1CCN(c2ccccn2)CC1)Nc1ccc([N+](=O)[O-])cc1C(=O)Nc1ccccc1F	AHR activator 48
Cc1cc(NC(=O)C(C)SCC(=O)Nc2cc(C(F)(F)F)ccc2N2CCCCC2)no1 (centres undefined)	none
C(=N\Nc1ncnc2nc[nH]c12)/c1cccs1	DAX1 inh-1 5.7
O=C(O)COc1ccc(/C=N/n2cnc3scc(-c4cccs4)c3c2=O)cc1	none
COC(=O)c1ccccc1NC(=O)CN(c1ccc(C)cc1)S(C)(=O)=O	none
